{"source": "PubChem BioAssay (NCI)", "note": "Values joined by “and” are separate entries in the source; they are usually repeats but may differ in a detail not shown here. Equal values may be shown once. This is part of a sample that, as a whole, favours compounds with a hit. Of some 83,000 tested, about 20% had one in any assay.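 Cells were grown in 96-well plates and exposed to the test compound at a single concentration for 48 hours; results are reported as percent growth, with values below 10 considered active.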 Active and inactive are the calls of the source."}
{"system": "MCF7 breast", "assay": "NCI-60 one-dose screen, 48 h (100 = growth as untreated, 0 = no growth, -100 = all killed)", "conditions": "10 µM unless noted"}
{"smiles": "CNC(=S)c1nnsc1N", "growth": "19% [100 µM] (inactive) and 0.417% [100 µM] (active)"}
{"smiles": "COC(=O)C(Cc1nc2ccccc2[nH]c1=O)C(=O)C(=O)Nc1cc(C(F)(F)F)ccc1Cl", "note": "(stereo not given)", "growth": "-91.8% [100 µM] (active) and 0% [100 µM] (active)"}
{"smiles": "COc1cc([C@H]2OC[C@@H]3C(c4cc(OC)c5c(c4)OCO5)OC[C@H]23)cc(OC)c1OC", "note": "(stereo not given in full)", "growth": "67.2% [100 µM] (inactive) and 7.31% [100 µM] (active)"}
{"smiles": "N#Cc1n[nH]n(-c2ccccc2)c1=O", "growth": "95% [100 µM] (inactive) and 80.4% [100 µM] (inactive)"}
{"smiles": "COc1cc2c3cc1Oc1c(OC)c(OC)cc4c1C(Cc1ccc(O)c(c1)-c1cc(ccc1OC)CC3N(C)CC2)N(C)CC4", "note": "(stereo not given)", "growth": "10.3% [100 µM] (inactive) and -92.9% [100 µM] (active)"}
{"smiles": "C=C1C2CCC3C4(C)CCCC(C)(C(=O)O)C4CCC3(C2)C1OC(=O)/C(C)=C/C", "note": "(stereo not given)", "growth": "1.75% [100 µM] (active) and 65.7% [100 µM] (inactive)"}
{"smiles": "COC(=O)C(=O)C(C(=O)C(=O)Nc1ccc(Cl)c(Cl)c1)c1nc2ccc(C(=O)c3ccccc3)cc2[nH]c1=O", "note": "(stereo not given)", "growth": "32.4% [100 µM] (inactive) and 5.18% [100 µM] (active)"}
{"smiles": "Cc1ccc(/C=C2/N=C(N/N=C\\c3ccccc3)NC2=O)cc1", "growth": "1.56% [100 µM] (active) and 22.5% [100 µM] (inactive)"}
{"smiles": "COC(=O)C1=CO[C@@H](OC2OC(CO)C(O)C(O)C2O)[C@H]2[C@@H](C)[C@@H](O)[C@@H](O)[C@@H]12", "note": "(stereo not given in full)", "growth": "95.3% [100 µM] (inactive) and 91.8% [100 µM] (inactive)"}
{"smiles": "N#CC1(C#N)C2CCCCC23OC(=N)C1(C#N)C(c1ccccc1)O3", "note": "(stereo not given)", "growth": "-47% [100 µM] (active)"}
{"smiles": "CC(=Nc1ccncc1)C(C)=Nc1ccncc1", "growth": "-47.5% [100 µM] (active) and -27.7% [100 µM] (active)"}
{"smiles": "Cc1ccc(OCC2OC(n3cnc4nc(Cl)nc(Cl)c43)CC2Oc2ccc(C)cc2)cc1", "note": "(stereo not given)", "growth": "0.206% [100 µM] (active) and -99.2% [100 µM] (active)"}
{"smiles": "COC(=O)C(=O)C(C(=O)C(=O)Nc1ccccc1OC)c1nc2ccc([N+](=O)[O-])cc2[nH]c1=O", "note": "(stereo not given)", "growth": "43% [100 µM] (inactive) and 41.8% [100 µM] (inactive)"}
{"smiles": "OCc1ccccc1OC1OC(CO)C(O)C(O)C1O", "note": "(stereo not given)", "growth": "120% [100 µM] (inactive) and 82.9% [100 µM] (inactive)"}
{"smiles": "CC/C(Cl)=N\\OC(=O)Nc1ccc(OC)cc1", "growth": "-75.9% [100 µM] (active) and -79.9% [100 µM] (active)"}
{"smiles": "C=C(C)C1CC2(C)C(C)CC(OC(=O)/C(C)=C\\C)CC2C(OC(=O)/C(C)=C\\C)C1O", "note": "(stereo not given)", "growth": "-15.7% [100 µM] (active) and -14.3% [100 µM] (active)"}
{"smiles": "Cc1ccc(/C=N/Nc2nncc3ccccc23)s1", "growth": "19% [100 µM] (inactive) and 4.27% [100 µM] (active)"}
{"smiles": "O=C1NC(N/N=C\\c2ccccc2)=N/C1=C/c1ccc(Cl)cc1", "growth": "-66.3% [100 µM] (active) and 14% [100 µM] (inactive)"}
{"smiles": "CC(=O)C1=C(C)N2C(=NC3=C(CCc4ccccc43)C2c2ccc(Cl)cc2)S1", "note": "(stereo not given)", "growth": "24.9% [100 µM] (inactive) and 9.75% [100 µM] (active)"}
{"smiles": "Cc1ccc(/C=N/Nc2cnccn2)s1", "growth": "14.7% [100 µM] (inactive) and 4.18% [100 µM] (active)"}
{"smiles": "CN(C)c1ccc(/C=N/n2c(-c3ccccc3)nc3ccccc3c2=O)cc1", "growth": "40.4% [100 µM] (inactive) and 21.1% [100 µM] (inactive)"}
{"smiles": "O=C(O)c1n[nH]nc1Cl", "growth": "94.1% [100 µM] (inactive) and 80.7% [100 µM] (inactive)"}
{"smiles": "CC(C)C1OC(N)=C(C#N)C1(C#N)C#N", "note": "(stereo not given)", "growth": "12.9% [100 µM] (inactive) and 2.2% [100 µM] (active)"}
{"smiles": "O=C1CC(c2ccccc2)NCCCCN2CC(CN1)C(C(O)c1ccccc1)C2=O", "note": "(stereo not given)", "growth": "97.3% [100 µM] (inactive) and 76% [100 µM] (inactive)"}
{"smiles": "COc1ccc2c(C)cc(N/N=C/c3ccc(C)s3)nc2c1", "growth": "-55.5% [100 µM] (active) and -100% [100 µM] (active)"}
